Rows were chosen to be rich in hits. Some 1.2% of all compounds tested hit in one or more screens of this group.
miR122 inh: inhibitors of miR-122 in Huh7 cells. activation (reporter increase), % at 12.5 µM. Huh7 miR-122 Renilla luciferase sensor, 48 h; neutral wells = 0, positive control = 100. 0.3% of 340,000 active;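 active means mean replicate activation score at least 90 and every replicate individually at or above 90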;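 further: higher luciferase means less miR-122 activity so hits act as miR-122 inhibitors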
Statin myotox sup: suppressors of simvastatin-induced myotoxicity in C2C12 myotubes; ATP luminescence, 48 h; scaled: DMSO 0, geranylgeraniol control 100; rescue of ATP level, % at 7.49 µM; 0.78% of 330,000 active; AID 602340;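 active means mean ATP rescue above about 67%, or every replicate alone reaching that limit, limit read from the data, passing the limit was not always enough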;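 further: myotubes were challenged with 10 µM simvastatin during compound exposure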
PglD inh: PglD (C. jejuni) enzyme inhibition | purified PglD enzyme, DTNB colorimetric CoA detection | inhibition, % at 12.5 µM | 0.098% of 360,000 active | AID 602405; in the data active means inhibition above about 16%, passing the limit was not always enough
NSD2 HMT inh: blocks human histone methyltransferase NSD2; NSD2 peptide methylation, AlphaScreen, 120 min; inhibition, % at 12.5 µM; 0.54% of 310,000 active; O96028; in the data active means inhibition above about 50%
Target sequence (O96028 whole entry, looked up): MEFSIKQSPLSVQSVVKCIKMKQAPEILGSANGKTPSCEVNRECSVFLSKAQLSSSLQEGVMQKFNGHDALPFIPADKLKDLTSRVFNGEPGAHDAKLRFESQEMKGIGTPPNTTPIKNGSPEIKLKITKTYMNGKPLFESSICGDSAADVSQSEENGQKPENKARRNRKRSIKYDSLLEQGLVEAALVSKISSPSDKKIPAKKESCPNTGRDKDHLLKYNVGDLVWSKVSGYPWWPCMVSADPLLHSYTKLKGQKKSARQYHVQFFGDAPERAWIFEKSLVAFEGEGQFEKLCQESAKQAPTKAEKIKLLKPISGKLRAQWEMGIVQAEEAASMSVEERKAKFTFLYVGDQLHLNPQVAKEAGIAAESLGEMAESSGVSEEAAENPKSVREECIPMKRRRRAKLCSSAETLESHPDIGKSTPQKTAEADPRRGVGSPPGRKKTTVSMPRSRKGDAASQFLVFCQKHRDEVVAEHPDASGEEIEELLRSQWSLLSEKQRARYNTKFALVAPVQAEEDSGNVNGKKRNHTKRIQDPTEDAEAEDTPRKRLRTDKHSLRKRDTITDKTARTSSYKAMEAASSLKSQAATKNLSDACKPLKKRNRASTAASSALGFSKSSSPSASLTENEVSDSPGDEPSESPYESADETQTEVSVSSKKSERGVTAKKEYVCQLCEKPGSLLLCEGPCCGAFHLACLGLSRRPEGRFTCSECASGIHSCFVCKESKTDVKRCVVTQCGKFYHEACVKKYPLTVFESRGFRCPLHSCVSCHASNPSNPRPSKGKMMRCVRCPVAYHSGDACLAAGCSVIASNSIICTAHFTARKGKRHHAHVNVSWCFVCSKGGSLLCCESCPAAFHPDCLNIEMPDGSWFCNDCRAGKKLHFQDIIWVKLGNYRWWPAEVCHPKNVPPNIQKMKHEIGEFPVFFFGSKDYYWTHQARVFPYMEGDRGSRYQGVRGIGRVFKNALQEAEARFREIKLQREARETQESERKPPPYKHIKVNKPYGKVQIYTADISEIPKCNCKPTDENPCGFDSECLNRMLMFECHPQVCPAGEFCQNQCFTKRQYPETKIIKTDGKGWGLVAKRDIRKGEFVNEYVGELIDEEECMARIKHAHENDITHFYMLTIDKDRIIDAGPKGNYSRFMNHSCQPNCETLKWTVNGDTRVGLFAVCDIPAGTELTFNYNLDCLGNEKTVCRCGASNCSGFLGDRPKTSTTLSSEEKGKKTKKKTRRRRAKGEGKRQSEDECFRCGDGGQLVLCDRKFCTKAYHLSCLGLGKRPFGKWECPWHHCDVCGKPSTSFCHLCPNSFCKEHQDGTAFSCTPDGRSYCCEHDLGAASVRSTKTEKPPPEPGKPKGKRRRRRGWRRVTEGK
Starred values were filed as active, the others as inactive; . = not tested or not shown; [ ] = another dose, or the depositor's remark.

SMILES | miR122 inh | Statin myotox sup | PglD inh | NSD2 HMT inh
O=C(O)CC1SC(=Nc2ccccc2)N(c2ccccc2)C1=O (configuration not stated) | -3.8 | 115.3* | -6.4 | -0.1
C[C@@H]1CN([C@@H](C)CO)C(=O)Cc2cc(NC(=O)Cc3cn(C)c4ccccc34)ccc2O[C@@H]1CN(C)S(C)(=O)=O | -2.3[16.7 µM] | -4.5 | -8.5 | .
O=C(Cn1nnc(-c2ccncc2)n1)N(C1CCCCC1)C1CCCCC1 | -3.4 | 124.2* | -1.8 | .
O=c1c2c(nc3nc(SCc4ccccc4)[nH]n13)CCC2 | 112.2* | 4.6 | -7.7 | -6.4
COc1cccc2c1C(=O)C=C(C)C2=O | -8.0 | . | 3.6 | 8.0
C[C@H](CO)N1C[C@H](C)[C@H](CN(C)Cc2ccc3c(c2)OCO3)Oc2ccc(NC(=O)NC3CCCCC3)cc2CC1=O | -0.5[16.7 µM] | 1.3 | -2.7 | .
Cc1cccc(NC(=O)c2cccc(NS(=O)(=O)c3ccc(Cl)cc3)c2)c1 | 3.5 | 105.5* | 5.4 | -1.1
Cc1onc(C(=O)N2CCC(C(N)=O)CC2)c1-c1ccccc1Cl | 0.6 | 91.8* | 0.5 | 3.8
Cc1ccc2ccccc2c1C(O)c1ncc(-c2ccccc2F)[nH]1 (configuration not stated) | 175.4* | 17.1 | -5.1 | 1.2
O=C(C[C@@H]1CC[C@@H]2[C@H](COC[C@@H](O)CN2Cc2ccc(F)cc2)O1)N1CCc2ccccc2C1 | 42.3[16.7 µM] | -10.1 | 24.9* | .
CN1C(=O)c2cc(NC(=O)Cc3ccccc3)ccc2OC[C@@H]2O[C@@H](CC(=O)NCc3ccc(Cl)cc3)CC[C@@H]21 | 233.3*[16.7 µM] | 26.9 | 0.2 | .
CC(=O)c1cccc(NC(=O)C2CCCN2S(=O)(=O)c2cccs2)c1 (configuration not stated) | 4.8 | -6.1 | 0.7 | -0.5
O=C(NN=Cc1ccccc1Cl)c1ccccc1 | . | . | 4.8 | -1.5
CCc1ccccc1N(CC(=O)NC1CCCCC1)C(=O)CNC(=O)c1ccco1 | 3.8 | 32.6 | -1.1 | 2.2
C[C@@H]1CN([C@@H](C)CO)C(=O)c2cc(NS(=O)(=O)c3ccc(Cl)cc3)ccc2O[C@@H](C)CCCCO[C@@H]1CN(C)Cc1ccc2c(c1)OCO2 | 7.0[16.7 µM] | . | 17.4 | .
C[C@@H]1CCCCO[C@@H](CN(C)C(=O)Nc2cccc3ccccc23)[C@H](C)CN([C@H](C)CO)C(=O)c2cc(NC(=O)C3CCCCC3)ccc2O1 | -18.9[16.7 µM] | . | 0.4 | .
CCCNC(=O)C[C@@H]1CC[C@@H]2[C@H](COc3ccc(NC(=O)NCC)cc3C(=O)N2C)O1 | 5.1[16.7 µM] | 3.0 | 0.9 | .
CNC[C@@H]1Oc2ccc(NS(=O)(=O)c3cccs3)cc2C(=O)N([C@H](C)CO)C[C@H]1C | -0.6[16.7 µM] | -42.4 | 1.0 | .
O=C(Nc1nnc(C2CC2)s1)c1cc(-c2ccccc2)nn1-c1ccccc1 | -2.2 | 77.9* | -0.2 | 3.6
CN(C(=O)CSc1nc(-c2ccccc2)cn1N)C(c1ccccc1)c1ccccc1 | -2.3 | 78.2* | 3.8 | 1.3
CCOC(=O)c1c(C)oc2c1c(C=NCCO)c(O)c1ccccc12 | . | . | . | 100.6*
COc1cc(S(=O)(=O)NC2CCCCC2)ccc1Cl | 121.3* | 26.7 | 7.0 | -1.4
O=C(CN1C(=O)COc2ccccc21)NCCN1CCOCC1 | . | -23.4 | -6.4 | -2.3
Cc1noc2ncnc(Sc3c(Cl)cccc3Cl)c12 | 61.3 | 9.6 | 1.3 | 2.7
CCCCNS(=O)(=O)c1ccc(OC)c(Cl)c1Cl | 221.8* | -1.4 | -6.7 | -2.6
CCCCn1c(SCc2cccnc2)nc2c1c(=O)n(C)c(=O)n2C | 2.2 | 2.5 | -4.9 | 2.4
COc1ccc(CNS(=O)(=O)c2ccc3c(c2)C(C)(C)C(=O)N3C)cc1 | 3.9 | 7.4 | -6.9 | 1.1
Cc1cc(C)c2cc(CN(CC3CCCO3)C(=S)NCc3ccco3)c(=O)[nH]c2c1 (configuration not stated) | 26.2 | . | . | 0.1
O=C(O)CCC(=O)Nc1nnc(C(F)(F)F)s1 | 0.5 | 114.8* | -0.4 | 1.3
COc1cc(NS(=O)(=O)c2ccc3c(c2)C(C)(C)C(=O)N3C)cc(OC)c1 | 97.6* | 6.1 | 2.4 | .

Source: PubChem BioAssay (Broad Institute)
